KCNQ2 pot: enhances the rat KCNQ2 potassium channel; O88943; AID 2239; 310,000 compounds, 0.54% hits; B-score at 10 µM; CHO-K1 KCNQ2, FluxOR thallium flux fluorescence; active compounds read high;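 active means fluorescence ratio B-score at least 3 SD of library B-scores, with initial fluorescence B-score within 3 of them, cut at about 5.3 in these data; same plate scores as AID 2156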;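 further: B-score of peak minus minimum over baseline fluorescence ratio after K+ and Tl+ stimulus; positive B-score means potentiation of KCNQ2 with more thallium influx and brighter signal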
KCNQ2 block: blocks the rat KCNQ2 potassium channel | 310,000 compounds, 1.1% hits | AID 2156 | CHO-K1 KCNQ2, FluxOR thallium flux, 20 min; active compounds read low | O88943 | B-score at 10 µM;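 active means fluorescence ratio B-score at most minus 3 library SDs, with starting brightness B-score within 2 library SDs, cut at about -5.5 in these data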
KCNQ2 block conf: rat KCNQ2 channel inhibition, confirmatory screen; shares compounds with KCNQ2 block; 1,000 compounds, 57% hits; KCNQ2-expressing cells, thallium flux; active compounds read low; activity change, negative = inhibition, % at 10 µM
KCNQ1 spec: KCNQ2 inhibitor that also affects human KCNQ1 channel | shares compounds with KCNQ2 block | KCNQ1-expressing cells, FluxOR thallium flux fluorescence; active compounds read low | 1,000 compounds, 15% hits | activity change, negative = inhibition, % at 10 µM | AID 493026;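 active means activity change at least 3 SD of negative controls below their mean in both duplicate wells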;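 further: CHO cells stably transfected with KCNQ1 and depolarized by potassium stimulus; peak minus minimum fluorescence over baseline after thallium addition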
Target sequence (P51787 whole entry, looked up): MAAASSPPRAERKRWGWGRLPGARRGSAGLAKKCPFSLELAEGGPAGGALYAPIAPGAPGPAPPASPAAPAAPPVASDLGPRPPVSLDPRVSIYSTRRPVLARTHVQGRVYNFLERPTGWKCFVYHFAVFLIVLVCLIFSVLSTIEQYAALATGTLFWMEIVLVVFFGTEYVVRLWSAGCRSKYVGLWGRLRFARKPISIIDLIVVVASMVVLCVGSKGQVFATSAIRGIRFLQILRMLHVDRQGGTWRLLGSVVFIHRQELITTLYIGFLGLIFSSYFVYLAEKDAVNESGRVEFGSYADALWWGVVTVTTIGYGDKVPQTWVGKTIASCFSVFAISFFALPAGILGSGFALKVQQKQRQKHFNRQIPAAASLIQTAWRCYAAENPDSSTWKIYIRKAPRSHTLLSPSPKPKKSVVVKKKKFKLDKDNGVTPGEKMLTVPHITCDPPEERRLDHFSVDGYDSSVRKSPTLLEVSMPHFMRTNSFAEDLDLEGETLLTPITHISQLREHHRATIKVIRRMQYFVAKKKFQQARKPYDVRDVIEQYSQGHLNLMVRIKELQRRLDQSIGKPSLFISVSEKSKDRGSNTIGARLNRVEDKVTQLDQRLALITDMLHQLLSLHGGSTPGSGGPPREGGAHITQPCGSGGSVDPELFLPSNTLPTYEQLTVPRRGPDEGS
CHO parental ctr: counter-screen for KCNQ2 inhibitors: effect in parental CHO cells; AID 493029; thallium flux counter-screen; active compounds read low; 1,000 compounds, 14% hits; activity change, % at 10 µM; shares compounds with KCNQ2 block
KCNQ2 patch conf: confirmation of rat KCNQ2 potassium channel inhibitors; calls only at 10 µM; 550 compounds, 49% hits; KCNQ2-expressing cells, automated patch clamp current; shares compounds with KCNQ2 block
Large screens that a line does not name were inactive (follow-up assays come after a bar, where shown). An excerpt weighted towards active compounds, which were near 1.6% of everything screened. Unless noted, how the calls were made is not given here.

Cc1ccc(SCC(=O)N2c3ccccc3Sc3ccccc32)cc1	KCNQ2 block -6.61 | KCNQ2 block conf inactive | KCNQ1 spec inactive | CHO parental ctr inactive
Cc1nc(Nc2ccc3c(c2)OCCO3)c2oc3ccccc3c2n1	KCNQ2 block -8.05 | KCNQ2 block conf -31.5% | KCNQ1 spec -28.0% | CHO parental ctr inactive | KCNQ2 patch conf inactive
O=C(COc1ccccc1-c1ccccc1)N/N=C/c1cccc2ccccc12	KCNQ2 block -7.8 | KCNQ2 block conf inactive | KCNQ1 spec inactive | CHO parental ctr inactive
Clc1ccc(-c2csc(-c3cccnc3)n2)s1	none (no result: KCNQ2 pot)
CNS(=O)(=O)c1cc(C(=O)OCC(=O)NC2CCCc3ccccc32)ccc1Cl (stereo not drawn)	none (no result: KCNQ2 pot)
O=C(Nc1ccccc1)N1CCc2c([nH]c3ccccc23)C1C(F)(F)F (stereo not drawn)	none (no result: KCNQ2 pot)
Cc1cccnc1Nc1nc(-c2ccc(O)cc2)cs1	none (no result: KCNQ2 pot)
Cc1cc(NS(=O)(=O)c2ccc(NC(=O)CCCOc3ccccc3C)cc2)no1	none
CCc1ccc(-n2cccc2/C=C2/C(=N)N3C(=NC2=O)SN=C3S(C)(=O)=O)cc1	KCNQ2 block -10 | KCNQ2 block conf -39% | KCNQ1 spec -41% | CHO parental ctr -35% | KCNQ2 patch conf inactive
CC(=O)Nc1ccccc1OCC(=O)NCCC1=CCCCC1	none
C=CCn1c(COc2ccccc2)nnc1SCC(=O)N/N=C/c1ccc(C)cc1	none (no result: KCNQ2 pot)
CCn1cnc2c1c(=O)n(Cc1csc(-c3ccccc3)n1)c(=O)n2Cc1ccccc1	KCNQ2 block -9.37 | KCNQ2 block conf -16.0% | KCNQ1 spec inactive | CHO parental ctr inactive | KCNQ2 patch conf inactive
Cc1ccc(S(=O)(=O)N2CCN(C(=O)NCc3ccc(C(=O)O)cc3)CC2)cc1	none
CCC(=Nc1ccccc1O)C1=C(O)CC(c2ccccc2)CC1=O (stereo not drawn)	none
CCCCN(C)CCC(=O)Nc1ccc2c(c1)CCC2	none
COCCn1c(SC(C(=O)Nc2cc(C)ccc2OC)c2ccccc2)nnc1-c1ccc(Cl)cc1 (stereo not drawn)	KCNQ2 block -9.51 | KCNQ2 block conf inactive | KCNQ1 spec inactive | CHO parental ctr inactive
Cc1c(CCOC(=O)CC23CC4CC(CC(C4)C2)C3)sc[n+]1CC(=O)c1ccc(Br)cc1	KCNQ2 block -9.97 | KCNQ2 block conf -28.5% | KCNQ1 spec inactive | CHO parental ctr inactive | KCNQ2 patch conf active
CCS(=O)(=O)N1CCC(NC(=O)C(Cc2ccc(OC)c(OC)c2)NC(C)=O)CC1 (stereo not drawn)	none (no result: KCNQ2 pot)
Oc1oc(-c2ccccc2)nc1C=Nc1cccc2ccccc12	KCNQ2 block -8.7 | KCNQ2 block conf inactive | KCNQ1 spec inactive | CHO parental ctr inactive
N#Cc1c(Cl)nc2c(c1C#N)CCCC2	none
Cc1cccc(N(C)S(=O)(=O)c2ccc(-c3cc(C)no3)s2)c1	KCNQ2 block -7.03 | KCNQ2 block conf inactive | KCNQ1 spec inactive | CHO parental ctr inactive
O=C(OCc1nnc(-c2ccccc2)o1)c1ccc(-n2cnnn2)cc1	none
CCc1cc2c3c([nH]c2cc1S(=O)(=O)N1CCC2(CC1)OCCO2)CCCC3=O	none
Brc1ccc(-c2nnc3ccc(Nc4ccccc4)nn23)cc1	none (no result: KCNQ2 pot)
Cc1ccc(-c2cc(C(=O)Nc3cccnc3)c3ccccc3n2)s1	KCNQ2 block -7.9 | KCNQ2 block conf -18% | KCNQ1 spec inactive | CHO parental ctr inactive
O=C(O)[C@@H]1CCCC[C@@H]1C(=O)N1CCc2ccccc2C1CN1C(=O)c2ccccc2C1=O (stereo partly drawn)	none (no result: KCNQ2 pot)
COc1cc(/C=N/N=C(N)N)ccc1OCc1ccc(Cl)cc1	KCNQ2 block -9.4 | KCNQ2 block conf inactive | KCNQ1 spec inactive | CHO parental ctr inactive
CN(C)c1nc(C#N)nc(N(C)C)n1	none
O=C(Nc1nc(-c2ccccc2)cs1)C1CCCCN1S(=O)(=O)c1ccc(Cl)cc1 (stereo not drawn)	KCNQ2 block -8.93 | KCNQ2 block conf inactive | KCNQ1 spec inactive | CHO parental ctr inactive
COc1ccccc1CCNS(=O)(=O)CCNC(=O)c1ccccc1	none
Cc1ccc(C(CC(=O)c2ccc(Cl)cc2)C(=O)O)cc1 (stereo not drawn)	none (no result: KCNQ2 pot)
CCc1ccc(-c2csc(NC(=O)C3CCCO3)c2C(=O)OC(C)C)cc1 (stereo not drawn)	KCNQ2 block -8.3 | KCNQ2 block conf -29% | KCNQ1 spec inactive | CHO parental ctr inactive
COc1ccccc1NC(=O)Nc1nc(CC(=O)N2CCN(c3ccccc3OC)CC2)cs1	none (no result: KCNQ2 pot)
Cc1c(OCC(=O)N[C@@H](Cc2ccccc2)C(=O)O)ccc2c1oc(=O)c1ccccc12	none (no result: KCNQ2 pot)
Cc1ccc(C)c(CN2CCCN(Cc3cc(C)ccc3C)S2(=O)=O)c1	none (no result: KCNQ2 pot)
c1ccc(-c2csc3ncnc(N4CCOCC4)c23)cc1	none (no result: KCNQ2 pot)
COC(=O)COc1ccc(NS(=O)(=O)c2cccc([N+](=O)[O-])c2)cc1	none
COc1ccccc1NC(=S)N(Cc1ccco1)Cc1cc2cc(C)ccc2[nH]c1=O	none (no result: KCNQ2 pot)
CC(=O)c1cccc(NC(=O)CN(C)S(=O)(=O)c2ccc3c(c2)CC(C)N3C(C)=O)c1 (stereo not drawn)	none (no result: KCNQ2 pot)
Cc1ccc(O)c(C(=O)CC(=O)c2cccc(F)c2)c1	none
NNC1=N[C@H]2CS(=O)(=O)C[C@H]2S1	none (no result: KCNQ2 pot)
Cc1onc(-c2c(F)cccc2Cl)c1C(=O)N1CCOC12CCCCC2	none (no result: KCNQ2 pot)
O=C(CCN1CCOCC1)c1ccc(Br)cc1	KCNQ2 block -7.4 | KCNQ2 block conf -47% | KCNQ1 spec -50% | CHO parental ctr -36% | KCNQ2 patch conf inactive
CC1=Nc2ccccc2/C1=C/c1sc(=N)n(-c2nccs2)c1O	KCNQ2 block -9.9 | KCNQ2 block conf -52% | KCNQ1 spec -62% | CHO parental ctr -57% | KCNQ2 patch conf inactive
Cc1cc(N2CCC(C)CC2)n2ncc(-c3ccccc3)c2n1	KCNQ2 block -8.3 | KCNQ2 block conf -16% | KCNQ1 spec inactive | CHO parental ctr inactive | KCNQ2 patch conf inactive
CCC1C(=NO)C(CC)C(c2ccccc2)NC1c1ccccc1 (stereo not drawn)	KCNQ2 block -9.42 | KCNQ2 block conf -39.0% | KCNQ1 spec inactive | CHO parental ctr inactive | KCNQ2 patch conf inactive
COc1cc2c(cc1OC)C(c1ccc(-c3ccc(Cl)cc3Cl)o1)=NCC2	none (no result: KCNQ2 pot)
Cc1ccccc1OCC(=O)Nc1cc(Cl)ccc1Oc1ccccc1	KCNQ2 block -7.4 | KCNQ2 block conf -26% | KCNQ1 spec inactive | CHO parental ctr inactive | KCNQ2 patch conf inactive
Cc1ccc(C(=O)Nc2ccccc2-c2ccccc2)cc1[N+](=O)[O-]	none (no result: KCNQ2 pot)
O=c1c2ccccc2nc(-c2ccc(Cl)cc2Cl)n1O	none
CC1=N/C(=C/c2cc(Br)cc(Br)c2O)C(=O)O1	none
CCCCc1ncc(CN2CCC(CC3CCCCO3)(C(=O)OCC)CC2)[nH]1 (stereo not drawn)	none
CC(=O)Nc1cc(C(F)(F)F)ccc1N1CCOCC1	none
